Sampled rows, rich in hits. Any-hit rate of the full collection: about 12%.
JMJD2A Tudor inh – qHTS Assay for Inhibitors of JMJD2A-Tudor Domain. AID 504339, 2011. Potency, µM (titrated, usually from 114 µM), hits mostly inhibitors. hit rate 4.4% among 390,000. Lysine-specific demethylase 4A (Homo sapiens), O75164. AlphaScreen JMJD2A-Tudor / H3K4me3 peptide binding; also: nearly all actives have a fitted effect of over 50% in size
G9a block – qHTS Assay for Inhibitors of Histone Lysine Methyltransferase G9a. Histone-lysine N-methyltransferase EHMT2 (Homo sapiens), Q96KQ7. G9a H3K9 monomethylation, AlphaScreen, 2 h. Potency, µM (highest dose often 102 µM), actives largely listed as inhibitors. hit rate 8.8% among 350,000. AID 504332, 2011; also: nearly all actives have a fitted effect of over 75% in size
Target sequence (Q96KQ7 913-1193 limits assumed): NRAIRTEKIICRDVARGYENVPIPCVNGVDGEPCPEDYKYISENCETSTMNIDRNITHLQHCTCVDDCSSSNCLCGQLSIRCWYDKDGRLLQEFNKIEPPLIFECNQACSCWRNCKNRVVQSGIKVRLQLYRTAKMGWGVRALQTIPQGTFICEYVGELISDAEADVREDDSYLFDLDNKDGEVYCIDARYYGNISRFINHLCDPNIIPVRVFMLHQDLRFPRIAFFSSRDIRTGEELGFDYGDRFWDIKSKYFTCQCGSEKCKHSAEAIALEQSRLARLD
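Readings reflect AlphaScreen signal from monomethyl-H3K9 antibody detection. HMT at 20 nM; substrate b-H3K9 500 nM; cofactor SAM 20 uM; 2 h RT reaction; compounds tested as titrations in qHTS with 15 min preincubation.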
HP1b chromo inh – HTS for Inhibitors of HP1-beta Chromodomain Interactions with Methylated Histone Tails | hit rate 0.56% among 390,000 | AID 540317, 2011 | AlphaScreen HP1-beta / biotin-H3K9me3 peptide binding | Potency, µM (series often up to 114 µM), hits mostly inhibitors; also: nearly all actives have a fitted effect of over 70% in size
Target sequence (P83916 whole entry, looked up): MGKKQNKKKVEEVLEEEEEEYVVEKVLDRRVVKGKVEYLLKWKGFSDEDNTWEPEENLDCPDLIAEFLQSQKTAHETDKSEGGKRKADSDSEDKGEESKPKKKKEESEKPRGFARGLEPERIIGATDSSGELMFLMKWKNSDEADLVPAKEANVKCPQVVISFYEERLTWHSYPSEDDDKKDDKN
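HP1-beta protein (50 nM final) preincubated 30 min at room temperature with biotinylated H3(1-18)K9me3 peptide (50 nM) in PBS pH 7.4, 0.01% Tween-20, then compound added for 30 min. AlphaScreen streptavidin donor/nickel chelate acceptor beads (10 ug/mL final), 30 min dark, luminescence read.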
PI5P4Ka inh – qHTS for Inhibitors of phosphatidylinositol 5-phosphate 4-kinase (PI5P4K); Phosphatidylinositol 5-phosphate 4-kinase type-2 alpha (Homo sapiens), P48426; hit rate 1.2% among 330,000; max response, %; PI5P4Kalpha enzyme, ADP-Glo luminescence, 60 min; hits give low values; active = max response of -50% or lower; inconclusive = between -30% and -50%; inactive = -30% or higher; also: value at the top dose of about 77 µM
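Compounds were pin-transferred onto PI5P4Kalpha and substrate in HEPES pH 7.4 buffer with EGTA, CHAPS and 5% DMSO. ATP (5 microM final) started the reaction, which ran 60 minutes at room temperature before ADP-Glo detection.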
PLK1 PBD block – qHTS for Inhibitors of PLK1-PDB (polo-like kinase 1 - polo-box domain): Primary Screen; Plk1 PBD binding of FITC phosphopeptide, fluorescence polarization; Potency, µM, actives largely listed as inhibitors; hit rate 2.8% among 360,000; also: series mostly up to about 57 µM; nearly all actives have a fitted effect of over 65% in size
BAZ2B inh – qHTS Assay for Inhibitors of BAZ2B; Bromodomain adjacent to zinc finger domain protein 2B (Homo sapiens), Q9UIF8; AlphaScreen BAZ2B-H3K14Ac peptide displacement; Potency, µM (top dose mostly 114 µM), hits mostly inhibitors; hit rate 4.4% among 360,000; also: nearly all actives have a fitted effect of over 60% in size
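In this displacement format the biotinylated H3(5-23) peptide acetylated at Lys14 serves as ligand at 50 nM, with BAZ2B at 50 nM in PBS pH 7.4 containing 0.01% Tween-20. Donor and acceptor beads are 10 ug/mL final.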
Large screens that a line does not name were inactive. Unless noted, calls follow the shape of the dose curve; as a rule, active = well fitted curve in the direction sought with a large enough effect; inconclusive = small, poorly fitted or top-dose-only effect, or another doubt; inactive = no such curve, though single readings can be large; an effect the other way counts as inactive or inconclusive.

C[C@@H]1CN([C@@H](C)CO)C(=O)c2cc(NC(=O)Nc3ccc(F)cc3)ccc2O[C@@H]1CN(C)Cc1ccc(Oc2ccccc2)cc1	JMJD2A Tudor inh inconclusive (no result: G9a block, BAZ2B inh)
Cc1ccc(C(=O)CSc2nnc(-c3ccccc3N)n2C)cc1	none
CC1(C)CC(=O)C2=C(C1)c1c(ccc3ccccc13)NC2c1ccco1 (centres undefined)	JMJD2A Tudor inh inconclusive, G9a block 50µM, BAZ2B inh inconclusive (no result: PI5P4Ka inh)
O=C(CCc1nnc2ccc(NCc3ccco3)nn12)N1CCN(c2ccccc2)CC1	JMJD2A Tudor inh 40µM, PI5P4Ka inh inconclusive, PLK1 PBD block 19µM, BAZ2B inh 50µM
CC(C)(C)c1ccc(OCCCNC2CCCC2)cc1	JMJD2A Tudor inh 20µM, G9a block 11.2µM, BAZ2B inh 79.4µM
Cc1ccccc1C(=O)c1c[nH]c(C(=O)NCc2cccs2)c1	PLK1 PBD block 27µM, BAZ2B inh inconclusive
CC(=O)Oc1ccc2c(=O)c(-c3ccccc3)coc2c1	none
Cc1cc(NC(=O)C(C)SCC(=O)Nc2nc3c(F)cc(F)cc3s2)no1 (centres undefined)	PI5P4Ka inh inconclusive
Cc1ccc(S/C(=N/S(=O)(=O)c2ccc(Cl)cc2)c2ccccc2)cc1	none (no result: G9a block, PI5P4Ka inh, PLK1 PBD block, BAZ2B inh)
O=c1/c(=C\c2cccn2-c2ccccc2)sc2nc3ccccc3n12	G9a block inconclusive
CCC1C(=O)N=C(SCC(=O)Nc2ccc(Br)cn2)NC1=O (centres undefined)	JMJD2A Tudor inh inconclusive, G9a block inconclusive, PI5P4Ka inh inconclusive, PLK1 PBD block 27µM
O=C(CC1C(=O)NCCN1Cc1cccc(F)c1F)NCCCC1CCCC1 (centres undefined)	G9a block 50.1µM
Cc1cccc(NC(=S)N2CCn3cccc3C2c2cccnc2)c1 (centres undefined)	G9a block 50µM, BAZ2B inh inconclusive
O=C(CSc1nc2cc(Cl)ccc2s1)N1CCN(C(=O)c2ccco2)CC1	G9a block 44.7µM
CCCn1c(SCC(=O)Nc2ccccc2CC)nnc1C(C)C	JMJD2A Tudor inh inconclusive, PI5P4Ka inh inconclusive, PLK1 PBD block 3µM
COc1ccc(C(=O)CN2C(=O)N(c3cc(C)cc(C)c3)S(=O)(=O)c3ccccc32)cc1	none (no result: PI5P4Ka inh, PLK1 PBD block)
COCc1oc2ccc(NS(=O)(=O)c3ccc(C)cc3)cc2c1C(=O)OC	none (no result: PI5P4Ka inh, PLK1 PBD block)
O=C(CNCc1ccc(Cl)cc1)N1CCc2ccccc2C1	JMJD2A Tudor inh 22µM, BAZ2B inh inconclusive
CC(C)CNC(=O)C(=O)NCCCN1CCOCC1	PLK1 PBD block 21µM (no result: G9a block)
CCC1CCC(c2nnc(-c3ccc([N+](=O)[O-])cc3)o2)CC1 (centres undefined)	G9a block 10µM, BAZ2B inh inconclusive
CCCc1nc2nc(C)c(NS(=O)(=O)c3ccc(C(C)(C)C)cc3)c(=O)n2[nH]1	G9a block 79µM
Cc1ccc(CC(=O)Nc2c(C(=O)N3CCN(c4ccccc4)CC3)oc3ccccc23)cc1	none (no result: PI5P4Ka inh, PLK1 PBD block)
NNC(=O)C(=O)NCCCN1CCOCC1	JMJD2A Tudor inh inconclusive, G9a block 56µM
CC(=O)Oc1ccc(N2C(=O)C3C(C2=O)C2(C)C=CC3(C)O2)cc1 (centres undefined)	G9a block 5.6µM (no result: JMJD2A Tudor inh, HP1b chromo inh, PI5P4Ka inh, PLK1 PBD block)
COc1ccc(OC)c(CNC(=O)NCc2noc3ccc(C)cc23)c1	none (no result: PI5P4Ka inh, PLK1 PBD block)
CCCN1CCC(NC(=O)CC2C(=O)NCCN2Cc2cccc(OC)c2)CC1 (centres undefined)	none
Nc1nnc(CC(=O)N/N=C/c2cc([N+](=O)[O-])cc(Br)c2O)s1	JMJD2A Tudor inh 79µM, G9a block 22µM, PI5P4Ka inh inconclusive, PLK1 PBD block inconclusive, BAZ2B inh 50µM
Cc1cc(C)c2c(N)c(C(=O)N3CCCCCC3)sc2n1	JMJD2A Tudor inh 35.5µM, G9a block inconclusive, PI5P4Ka inh inconclusive, PLK1 PBD block inconclusive, BAZ2B inh inconclusive
CC(C)C(NS(=O)(=O)c1ccc2c(c1)OCCCO2)C(=O)O (centres undefined)	JMJD2A Tudor inh inconclusive, HP1b chromo inh inconclusive, PLK1 PBD block 24µM

Screening results as filed in PubChem BioAssay.
